Screens: PubChem BioAssay, National Center for Advancing Translational Sciences (NCATS)
The list is not random: actives were taken first. Their share in the collection is about 19%.
TDP1 cell noCPT – qHTS for Inhibitors of human tyrosyl-DNA phosphodiesterase 1 (TDP1): qHTS in cells in absence of CPT; Potency, µM (titrated, usually from 46.2 µM), for inactives: at the top dose activity change, negative = growth inhibition, usual class: inhibitors; AID 686978, 2013; DT40 Tdp1-/- hTDP1 cells, no CPT, ATP luminescence, 48 h; hit rate 15% among 420,000; note: potency is the fitted concentration of half-maximal effect; % is set by controls: 0 for no effect and ±100 for the full control effect; nearly all actives have a fitted effect of over 55% in size
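Luminescent ATP content (CellTiter-Glo) served as the growth readout. Knockout chicken DT40 cells expressing human TDP1 were exposed to compounds without camptothecin for a minimum 48 hr at 37 °C.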
IL-1B inflam inh – inflammasome signaling inhibition, IL-1 beta readout; THP-1 LPS/ATP IL-1B secretion, AlphaLISA, 16 h; active compounds read low; activity change, % at 57.5 µM; hit rate 4.7% among 360,000; AID 743279; in the data active = activity change below about -50%; inconclusive = mostly about -30% to -49%; note: % is set by controls: 0 for no effect and ±100 for the full control effect
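THP-1 cells pretreated 1 hr with compounds (up to 57.5 uM final), then stimulated with LPS (250 ng/mL final) plus ATP (1.25 mM final); secreted IL-1B measured by AlphaLISA after 16 hr, decreased signal indicating inhibition.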
TDP1 cell CPT – growth inhibition of DT40 Tdp1-/-;hTDP1 cells with camptothecin (screen for TDP1 inhibitors); chicken DT40 Tdp1-/-;hTDP1 cells + 20 nM CPT, ATP luminescence, 48 h; AID 686979; hit rate 12% among 420,000; Potency, µM (highest dose often 46.2 µM), for the others: at the highest dose activity change, negative = growth inhibition, hits mostly inhibitors; note: potency is the fitted concentration of half-maximal effect; % is set by controls: 0 for no effect and ±100 for the full control effect; nearly all actives have a fitted effect of over 55% in size
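Chicken DT40 Tdp1-/- cells stably complemented with human TDP1 were seeded at 400 cells/well in medium containing 20 nM camptothecin, exposed to pin-transferred compounds, and grown at 37 °C for at least 48 hr. Viability was read as ATP luminescence.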
HepG2 tox – counter-screen for TGF-b inhibitors: cytotoxicity in HepG2 cells | hit rate 0.76% among 410,000 | Potency, µM (doses to about 46.1 µM), without a hit: at the highest dose activity change, negative = cytotoxicity, actives largely listed as cytotoxic | HepG2 CAGA-GFP viability, ATP luminescence, 18 h | AID 588856; note: potency is the fitted concentration of half-maximal effect
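HepG2 CAGA-GFP cells (1000/well, DMEM with 1% FBS) received compound, then TGF-beta at 500 pg/mL final, and were incubated 18 hours at 37 degrees C. Viability was read by CellTiter-Glo luminescence. Media-only wells were set as complete cell-killing and DMSO as no toxicity.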
TGFb SMAD3 inh – blocks TGF-b signaling; AID 588855; HepG2 CAGA-GFP TGF-b/SMAD3 reporter, GFP fluorescence, 18 h; TGF-beta stimulated, 500 pg/mL final; Potency, µM (series often up to 46.1 µM), for the others: at the highest dose activity, negative = inhibition, actives largely listed as inhibitors; hit rate 1.2% among 410,000; note: potency is the fitted concentration of half-maximal effect; % is set by controls: 0 for no effect and ±100 for the full control effect; nearly all actives have a fitted effect of over 65% in size
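Using HEPG2 CAGA-GFP reporter cells at 1000 cells/well, we pinned test compounds, stimulated with recombinant TGF-beta (500 pg/mL final) and measured total well GFP after 18 h.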
TDP1 block – inhibitors of human tyrosyl-DNA phosphodiesterase TDP1; hit rate 0.28% among 350,000; Potency, µM (titrated, usually from 130 µM), without a hit: top-dose activity change, negative = inhibition, actives largely listed as inhibitors; recombinant TDP1, AlphaScreen DNA substrate cleavage; AID 485290; note: potency is the fitted concentration of half-maximal effect; % is set by controls: 0 for no effect and ±100 for the full control effect; nearly all actives have a fitted effect of over 40% in size
Target sequence (Q9NUW8 whole entry, looked up): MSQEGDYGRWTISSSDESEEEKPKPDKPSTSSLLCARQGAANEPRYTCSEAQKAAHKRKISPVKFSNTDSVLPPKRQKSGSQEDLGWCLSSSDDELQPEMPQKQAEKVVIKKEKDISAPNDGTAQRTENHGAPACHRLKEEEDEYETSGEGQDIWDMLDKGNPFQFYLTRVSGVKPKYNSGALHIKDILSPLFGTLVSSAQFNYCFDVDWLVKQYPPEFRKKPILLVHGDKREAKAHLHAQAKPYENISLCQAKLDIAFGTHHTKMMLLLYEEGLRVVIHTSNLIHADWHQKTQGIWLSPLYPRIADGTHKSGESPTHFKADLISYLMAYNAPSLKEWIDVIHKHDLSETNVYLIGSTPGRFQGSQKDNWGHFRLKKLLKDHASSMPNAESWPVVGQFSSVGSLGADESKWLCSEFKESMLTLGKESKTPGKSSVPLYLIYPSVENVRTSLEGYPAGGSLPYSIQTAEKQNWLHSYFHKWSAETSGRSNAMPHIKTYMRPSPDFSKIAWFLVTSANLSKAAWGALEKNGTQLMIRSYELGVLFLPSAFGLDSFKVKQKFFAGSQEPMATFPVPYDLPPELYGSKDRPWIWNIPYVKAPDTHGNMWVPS
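Recombinant E. coli-expressed Tdp1 (1 nM) preincubated with compound 15 min at RT, then 5'-biotin/3'-phosphotyrosine-FITC DNA substrate (15 nM) added for 5 min. AlphaScreen beads (10 ug/ml) added, 10 min RT; tyrosine-FITC cleavage read as signal loss.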
An asterisk follows results filed as active; u = inconclusive; x = no result given; [ ] = remark or other dose. Unless noted, calls come from the whole dose curve; as a rule, active = well fitted curve in the direction sought with a large enough effect; inconclusive = small, poorly fitted or top-dose-only effect, or another doubt; inactive = no such curve, though single readings can be large; an effect the other way counts as inactive or inconclusive.

SMILES | TDP1 cell noCPT | IL-1B inflam inh | TDP1 cell CPT | HepG2 tox | TGFb SMAD3 inh | TDP1 block
COc1ccc(C(=O)/C=C/c2ccc(O)cc2)c(O)c1C/C=C(\C)CCC=C(C)C | u | -86.5* | u | -116.6% | u | 7.4%
O=C1NC[C@H](CCCCN2CCN(CC3CCCCC3)C(=O)C2=O)N(CCC2CCCCC2)C1=O | -15.8% | -14.3 | -7.1% | x | x | x
CCOC(=O)c1ccccc1NC(=O)C1CCCO1 (centres undefined) | 6.4% | -8.1 | -5.4% | -33.3% | -3.5% | x
O=C(Nc1cccc(F)c1F)C1CCN(c2ncccn2)CC1 | -22.7% | x | -19.5% | 7.0% | 3.0% | 0.0%
O=[N+]([O-])c1ccc(O/N=[N+](\[O-])N2CCCCC2)c([N+](=O)[O-])c1 | x | x | x | -1.9% | 4.0% | x
COc1cccc(-c2nc3cc4c(cc3cc2CN(C(=O)c2cc(C)nn2C)C2CC2)CCC4)c1OC | 16.4µM* | x | 4.11µM* | x | x | x
CCC(OC(=O)C1=Cc2ccccc2OC1)C(=O)NCc1ccco1 (centres undefined) | 25.9µM* | 2.3 | -28.1% | -1.4% | -6.0% | 5.1%
COc1ccc(C(=O)N2CCN(c3ccc(C)c(C)c3)CC2)cc1OC | 16.4µM* | 21.1 | u | 3.5% | -5.3% | 1.2%
Cc1ccc(C(C)C)c(OCC(=O)N2CCC(c3nc4ccccc4o3)CC2)c1 | 14.6µM* | x | u | -111.2% | u | 3.6%
COc1ccc(/C=C\C(=O)Nc2ccccc2C(=O)O)cc1OC | 13.3µM* | x | 13.3µM* | x | x | -3.6%[56.1 µM]
Cc1cc(S(=O)(=O)N(Cc2ccc(C(C)C)cc2)CC2CCCO2)ccc1-n1cnnn1 (centres undefined) | -24.7% | -79.1* | u | -2.7% | u | 3.3%
Cc1nc(Nc2ncc3c(n2)CC(C)(C)CC3=O)nc2ccccc12 | 22.4% | -7.2 | -2.0% | -7.8% | 6.8% | x
CSC1=C(C#N)C(c2sccc2C)CC(=O)N1 (centres undefined) | -24.6% | -75.9* | u | -7.4% | -2.7% | 0.0%
Cc1ccc(-c2nnc(Nc3cccc(Br)c3)c3ccccc23)cc1S(=O)(=O)N1CCN(C)CC1 | 18.4µM* | x | 13µM* | -18.6% | 11.5% | 2.8%
COc1cc(C(=S)N2CCN(c3cccc(Cl)c3)CC2)ccc1O | 18.4µM* | 10.2 | 10.3µM* | -9.1% | -21.6% | 2.5%
CC(C)CCCC(C)CCCC(C)CCCC(C)C(=O)O (centres undefined) | x | x | x | x | x | 1.6%
Oc1ccccc1C(=S)N1CCN(c2cccc(Cl)c2)CC1 | u | -96.8* | 23.1µM* | -59.2% | u | 2.5%
COc1ccc(N2CCN(C(=O)c3ccc(CS(=O)(=O)c4ccccc4C)o3)CC2)cc1 | u | 18.6 | u | -39.2% | u | x
O=c1c2[nH]c3ccccc3c2nc(SCc2cccc(F)c2)n1-c1ccccc1 | 23.1µM* | x | u | -23.5% | u | 5.5%
